The full list was thinned out, with hits kept by preference.
Dicer inh – inhibitors of Dicer pre-microRNA processing, primary screen, biochemical, cat-ELCCA, chemiluminescence. Endoribonuclease Dicer (Homo sapiens), Q9UPY3. cat-ELCCA pre-miR-21 Dicer processing; hits give high values. z-score at 25 µM. actives 6% (n = 47,000); in the data active = z-score above about 3, passing the limit was not always enough;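 also: higher signal means more uncleaved substrate so more Dicer inhibition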
Each line names hits and unclear results; the compound was inactive in the other large screens.

Cc1oc2ccc(NS(=O)(=O)c3ccc(F)cc3)cc2c1C(=O)O	none
Cn1nc(-c2ccc(S(=O)(=O)NCC(=O)NNS(=O)(=O)c3ccc(Cl)cc3)s2)cc1C(F)(F)F	none
CSC(SC)=C(C#N)C(=O)c1cccc(C)c1	none
CC1=C(C(=O)OCCOC(C)C)C(c2ccc(O)cc2)C2=C(CC(C)(C)CC2=O)N1 (configuration not stated)	none
CCOc1cc(N2CCOCC2)c(OCC)cc1NS(=O)(=O)c1ccc(OC)cc1	none
C=CCNc1nc(C2(C)CC3(CC(COCC(C)C)OC3=O)C(=O)O2)cs1 (configuration not stated)	Dicer inh 3.1
CC(CO)(CO)NC(=S)Nc1ccc(F)cc1	Dicer inh 5.8
O=[N+]([O-])C1=Cc2cc(Cl)cc(Cl)c2OC1c1ccc(F)cc1 (configuration not stated)	Dicer inh 5.21
N#Cc1c(C(F)(F)F)cc(-c2cccs2)nc1OCC(=O)c1ccc(Cl)cc1	none
Clc1ccccc1CNc1nc2ccccc2n1CCN1CCCCC1	none
Cc1oc(S(=O)(=O)N2CCCCC2)cc1C(=O)Nc1ccc(F)cc1	none
N#Cc1c(Cl)cccc1Oc1ccc(S(=O)(=O)N2CCCN(c3nc4ccc(Cl)cc4s3)CC2)cc1	none
CC(C)(C)c1ccc(-c2nnc(NC(=O)C(Cl)(Cl)Cl)s2)cc1	none
CCCCCOCC1CC2(CC(C)(c3csc(Nc4ccccc4)n3)OC2=O)C(=O)O1 (configuration not stated)	none
CCOC(=O)NC(=S)Nc1ccc(C(C)(C)C)cc1	Dicer inh 5.1
O=C(Cc1ccccc1)N(c1ccc2oc(=O)sc2c1)S(=O)(=O)c1cccs1	Dicer inh 5.4
Cc1ccc(C(=O)NCC(=O)O)cc1[N+](=O)[O-]	none
c1ccc(CCN2CN(CCCN3CCOCC3)c3nc4ccccc4n3C2)cc1	none
CCOCCOC(=O)C1=C(C)NC2=C(C(=O)CCC2)C1c1cc(Br)c(O)c(OC)c1 (configuration not stated)	none
O=C(c1ccc(Cl)cc1)N1CCc2sccc2C1c1ccc(C(F)(F)F)cc1 (configuration not stated)	none
CCCCOC(=O)C1=C(C)NC2=C(C(=O)CC(C)(C)C2)C1c1ccc(OC)c(OC)c1 (configuration not stated)	none
Fc1ccccc1CN1CCN(C2CCN(Cc3ccccc3)CC2)CC1	none
Cc1cc(C(F)(F)F)cc(NNC(=O)c2ccc(Cl)cc2)n1	none
CC(C)(C)NC(=S)Nc1cc(C(F)(F)F)cc(C(F)(F)F)c1	none
CC(C)(C)c1csc(NS(=O)(=O)c2ccc(Cl)cc2)n1	none
COc1ccc(CNc2nc3ccccc3n2CCN2CCOCC2)c(OC)c1	Dicer inh 3.49
O=C(c1ccccc1)c1cc2c(cc1Br)OCCCO2	none
Cc1cnc(NS(=O)(=O)c2ccc(F)cc2)c(Br)c1	none
CSc1ncc2c(n1)-c1c(SC)sc(C(=O)Nc3ccc(Cl)cc3)c1CC2	none
C=CCSc1nnc(-c2ccc(C(C)(C)C)cc2)n1C	none
O=C(CC1(O)C(=O)N(CCc2ccccc2)c2ccc(Cl)cc21)c1ccccc1O (configuration not stated)	none
Cc1ccc(S(=O)(=O)N2CCN(Cc3cc(C(C)C)ccc3O)CC2)cc1	none
C=C1SC(Nc2ccc(C(=O)OCC)cc2)=NC1(CC)CC	none
CCC(C)Nc1ncnc(N)c1[N+](=O)[O-] (configuration not stated)	none
COC(=O)C1=C(C)NC2=C(C(=O)CC(c3ccc(Cl)cc3)C2)C1c1ccccc1Cl (configuration not stated)	Dicer inh 3.4
CCSCCOC(=O)C1=C(C)NC2=C(C(=O)CCC2)C1c1cccc(F)c1 (configuration not stated)	Dicer inh 3.15
CCCN1C(=O)C2(/C(=C(/O)c3ccc(C)c(F)c3)C(=O)C(=O)N2CCCN(C)C)c2ccccc21 (configuration not stated)	none
COc1ccc(/C=N/Nc2nc(-c3ccccc3)cs2)cc1	none
CN(C)/C=N/C(=S)Nc1cccc(C(F)(F)F)c1	Dicer inh 4.9
N[C@@H](Cc1ccccc1)c1nnc(SCc2ccccc2)o1	none
Cc1ccc2ncc(NC(=O)c3ccccc3)c(=O)n2c1	none
Cc1oc(C(C)(C)C)cc1-c1cc(NC(=O)c2ccccc2)n[nH]1	none
CC(C)(C)NC(=S)N/N=C/c1c(Cl)cccc1Cl	none
O=C(Cn1c(-c2cncs2)nc2ccccc21)Nc1ccccc1Cl	none
CSC(SC)=C(C#N)C(=O)c1cccc(C(F)(F)F)c1	Dicer inh 5.1
O=C1c2oc3ccccc3c(=O)c2C(c2cccc(O)c2)N1Cc1ccccc1Cl (configuration not stated)	none
O=C(NC(Sc1ncccn1)C(=O)c1ccccc1)c1ccccc1 (configuration not stated)	none
COc1cc(O)ccc1C1Nc2c(C)cccc2-c2cc(C)nn21 (configuration not stated)	Dicer inh 3.8
Cc1cccn2cc(-c3cccc(S(=O)(=O)N(C)C)c3)nc12	none
COc1cccc2c1OC(c1ccc(F)cc1)C([N+](=O)[O-])=C2 (configuration not stated)	Dicer inh 3.86
Cc1ccc(C2CC(C(F)(F)F)n3ncc(C(=O)NCc4cn(C)nc4C)c3N2)cc1 (configuration not stated)	none
CSc1nc(-c2cc(Cl)cc(Cl)c2)nn1C(=O)N(C)C	none
CCCc1nnc2c3c4c(sc3ncn12)CC(C)CC4 (configuration not stated)	Dicer inh 4.8
CCOC(=O)c1ccc2c(c1)C1C=CCC1C(c1ccccc1)N2 (configuration not stated)	none
Cc1ccc(-c2cc(=O)c3c(=O)n(-c4ccccc4)[nH]c3[nH]2)cc1	none
O=C(N/N=C/c1ccc(Cl)c(Cl)c1)N/N=C/c1ccc(Cl)c(Cl)c1	none
